The structures appear in SMILES notation. ± gives the standard deviation of the averaged measurements.

We go through 40 molecules from the supplement of paper PMC6522484.

In one assay the test system is DLD1. The experiment in a line: cell viability (CellTiter-Glo) relative to plate median (fraction of plate median); higher = more viable cells. Particulars: 5 µM; treatment time 24 h; reporter: 7TFP. The essentials:
(§1)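 Colorectal cancer cell lines stably transduced with lentiviral TCF/Wnt firefly luciferase reporters (7TFP or TCF4/Wnt) were seeded in 384-well plates. 24 h later they received library compounds at a final 5 µM for 24 h. Parallel plates were read for firefly luciferase or CellTiterGlo luminescence on a Tecan F500 reader. Each well's signal was normalised to the plate median (webcellHTS2, additive, no log transformation), and the mean of two independent replicates is reported.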
In turn, `CNCC[C@H](Oc1cccc2ccccc12)c1cccs1` registered a cell viability of 1.03 ± 0.067.
`CC1NC(=O)CNC1=O` (centres undefined) [cyclo(alanylglycyl)] returned a cell viability of 0.883 ± 0.05.
On the same count and under the same terms, in the case of `COc1ccc(NS(=O)(=O)c2ccc(N)cc2)nn1` it was 0.99 ± 0.057; in that of `O=C(CCCCC(=O)Nc1c(I)cc(I)c(C(=O)O)c1I)Nc1c(I)cc(I)c(C(=O)O)c1I`, 1.05.
The same measure, in the same setting: the same measure for `COc1cc([S+](C)[O-])ccc1-c1nc2cccnc2[nH]1` (centres undefined): 0.968 ± 0.028; for `C/C=C/C1=CC(=O)[C@@H](O)[C@@H]1O` [Terrein]: 0.964 ± 0.066; for `O=C1OC(=O)[C@H]2[C@@H]1[C@@H]1CC[C@H]2O1`: 0.9975 ± 0.0035.
Same read-out and setting: the same measure for `COC(=O)c1c(OC)cc2c(c1C)Oc1c(Cl)c(OC(C)=O)c(Cl)c(C)c1C(=O)O2`: 0.935 ± 0.028; for `Cc1cc(O)cc(C)c1Cl`: 0.903 ± 0.012.
`CC(=O)N1CCCC(N)C1=O` (centres undefined) [N-Acetyl-3-amino-2-piperidinon]: the cell viability turned out to be 0.974 ± 0.079.
Same read-out and setting: in the case of `CCc1ccc(CCOc2ccc(CC3SC(=O)NC3=O)cc2)nc1` (centres undefined) it was 0.923 ± 0.048; in that of `O=C(C=Cc1ccc(O)cc1)c1ccccc1O`, 0.926 ± 0.089; in that of `CO/N=C(\C(=O)N[C@@H]1C(=O)N2C(C(=O)O)=C(CSc3nc(=O)c(O)nn3C)CS[C@H]12)c1csc(N)n1`, 1.06 ± 0.071.
On the same count and under the same terms, the same measure for `O=c1cc(-c2ccc(O)c(O)c2)oc2cc(O[C@@H]3O[C@H](CO)[C@@H](O)[C@H](O)[C@H]3O)cc(O)c12` [Luteolin-7-O-glucoside (102)]: 0.908 ± 0.058; for `CCCCc1oc2ccccc2c1C(=O)c1cc(I)c(OCCN(CC)CC)c(I)c1`: 1.02 ± 0.089.
On the same count and under the same terms, in the case of `COC(=O)N/N=C/c1c[n+]([O-])c2ccccc2[n+]1[O-]` it was 0.917 ± 0.13.
`COc1ccc2c(c1)[C@@]1(C)CC[C@@H](O)C[C@@H]1CC2` [12-METHOXY-4,4-BISNOR-5alpha-8,11,13-PODOCARPATRIEN-3-OL]: the cell viability was determined as 1.02 ± 0.014.
Still for that read-out and setting: the same measure for `CN1CC(=O)N2[C@H](c3ccc4c(c3)OCO4)c3[nH]c4ccccc4c3C[C@@H]2C1=O`: 0.995 ± 0.079.
With `N[C@@H](Cc1c[nH]c2ccccc12)C(=O)O`, the cell viability came to 1.07 ± 0.078.
For `CCOC(=O)[C@H](CCc1ccccc1)N[C@@H](C)C(=O)N1[C@H](C(=O)O)C[C@@H]2CCC[C@@H]21`, the cell viability turned out to be 1.11 ± 0.17.
Same read-out and setting: in the case of `CC(C)CC(NC(=O)OCC1c2ccccc2-c2ccccc21)C(=O)O` (stereo in doubt) it was 1.06 ± 0.057; in that of `O=c1c(O)cc([C@H]2Oc3cc(O)cc(O)c3C[C@H]2O)cc2c([C@H]3Oc4cc(O)cc(O)c4C[C@H]3O)cc(O)c(O)c12`, 0.934 ± 0.033; in that of `O=C(O)c1c2ccccc2cc2ccccc12`, 0.959 ± 0.043.
On to `COc1ccc(-c2cc(=O)c3c(OC)c(OC)c(OC)c(OC)c3o2)cc1OC`, for which the cell viability turned out to be 0.9 ± 0.064.

For another assay, the system named is HCT116. Described as above. Particulars: 5 µM; treatment time 24 h; reporter: TCF4/Wnt. A digest of the protocol:
as §1
The molecule `O=c1cc(-c2ccccc2)oc2cccc(O)c12` registered a cell viability of 1.04 ± 0.073.
The same measure, in the same setting: in the case of `C[C@]12CCC(=O)C=C1C=C[C@@H]1[C@@H]2CC[C@@]2(C)[C@H]1CC[C@@]21CCC(=O)O1` it was 0.899 ± 0.049; in that of `CCc1cnn2c(NCc3ccc[n+]([O-])c3)cc(N3CCCC[C@H]3CCO)nc12` [Dinaciclib], 0.779 ± 0.069; in that of `O=C(/C=C/c1ccc(O)c(O)c1)OCCc1ccccc1`, 0.94 ± 0.039.
Still for that read-out and setting: the same measure for `O=C(Cn1ccnc1[N+](=O)[O-])NCCO`: 0.989 ± 0.1; for `O=C(O)c1cc(O)c(O)c(O)c1`: 0.955 ± 0.093.
On the same count and under the same terms, in the case of `Cc1cc(O)c(C=O)c2c1C(=O)Oc1c(COC(=O)/C=C/C(=O)O)c(O)c(C(=O)O)c(C)c1O2` it was 1.05 ± 0.021; in that of `CC(C)c1c(O)ccc2c1CCC1[C@@](C)(C=O)CCC[C@]21C` (some centres undefined), 1.01 ± 0.031.
In turn, `CC(=O)OC(C)(C)[C@@H]1Cc2cc3ccc(=O)oc3cc2O1` came in with a cell viability of 1.1 ± 0.014.
Molecule `CCOC(=O)[C@H](CCc1ccccc1)N[C@@H](C)C(=O)N1Cc2ccccc2C[C@H]1C(=O)O` had a cell viability of 0.895 ± 0.071.
On the same count and under the same terms, the same measure for `COc1cc(/C=C/C(=O)O)cc(OC)c1OC`: 0.961 ± 0.015; for `CC(=O)OC1CCC2(O)CC1(C)CCC1C2CC1(C)C` (centres undefined): 1.06 ± 0.05; for `C[C@@H]1CC[C@@]2(OC1)O[C@H]1C[C@H]3[C@@H]4CC[C@H]5C[C@@H](O)CC[C@]5(C)[C@H]4CC[C@]3(C)[C@H]1[C@@H]2C`: 0.875 ± 0.037.
Same read-out and setting: in the case of `CC(=O)OCC(=O)[C@@]1(O)CC[C@H]2[C@@H]3CCC4=CC(=O)CC[C@]4(C)[C@@]3(F)[C@@H](O)C[C@@]21C` it was 1.07 ± 0.085; in that of `COc1ccc2c3c1O[C@H]1C[C@@H](O)C=C[C@@]31CCN(C)C2`, 1 ± 0.081.
Take `CCCCC(=O)N(Cc1ccc(-c2ccccc2-c2nnn[nH]2)cc1)[C@H](C(=O)O)C(C)C`: the cell viability is 0.988 ± 0.17.
With `CNCC[C@H](Oc1cccc2ccccc12)c1cccs1`, the cell viability was 1.06 ± 0.021.
Consider `CC1NC(=O)CNC1=O` (centres undefined) [cyclo(alanylglycyl)], for which the cell viability turned out to be 0.918 ± 0.051.
Still for that read-out and setting: in the case of `COc1ccc(NS(=O)(=O)c2ccc(N)cc2)nn1` it was 1.09 ± 0.042.
Same read-out and setting: in the case of `O=C(CCCCC(=O)Nc1c(I)cc(I)c(C(=O)O)c1I)Nc1c(I)cc(I)c(C(=O)O)c1I` it was 1.08 ± 0.16.
Still for that read-out and setting: in the case of `COc1cc([S+](C)[O-])ccc1-c1nc2cccnc2[nH]1` (centres undefined) it was 0.979 ± 0.058; in that of `C/C=C/C1=CC(=O)[C@@H](O)[C@@H]1O` [Terrein], 1.03 ± 0.014.
In turn, `O=C1OC(=O)[C@H]2[C@@H]1[C@@H]1CC[C@H]2O1` showed a cell viability of 0.867 ± 0.079.
On the same count and under the same terms, the same measure for `COC(=O)c1c(OC)cc2c(c1C)Oc1c(Cl)c(OC(C)=O)c(Cl)c(C)c1C(=O)O2`: 1.02 ± 0.088.
Same read-out and setting: the same measure for `Cc1cc(O)cc(C)c1Cl`: 0.8955 ± 0.0021; for `CC(=O)N1CCCC(N)C1=O` (centres undefined) [N-Acetyl-3-amino-2-piperidinon]: 0.871 ± 0.021; for `CCc1ccc(CCOc2ccc(CC3SC(=O)NC3=O)cc2)nc1` (centres undefined): 0.904 ± 0.07.
The same measure, in the same setting: in the case of `O=C(C=Cc1ccc(O)cc1)c1ccccc1O` it was 0.881 ± 0.03.
The molecule `CO/N=C(\C(=O)N[C@@H]1C(=O)N2C(C(=O)O)=C(CSc3nc(=O)c(O)nn3C)CS[C@H]12)c1csc(N)n1` returned a cell viability of 1.06 ± 0.071.
Same read-out and setting: the same measure for `O=c1cc(-c2ccc(O)c(O)c2)oc2cc(O[C@@H]3O[C@H](CO)[C@@H](O)[C@H](O)[C@H]3O)cc(O)c12` [Luteolin-7-O-glucoside (102)]: 0.957 ± 0.041; for `CCCCc1oc2ccccc2c1C(=O)c1cc(I)c(OCCN(CC)CC)c(I)c1`: 1.02 ± 0.036; for `COC(=O)N/N=C/c1c[n+]([O-])c2ccccc2[n+]1[O-]`: 0.998 ± 0.2.
With `COc1ccc2c(c1)[C@@]1(C)CC[C@@H](O)C[C@@H]1CC2` [12-METHOXY-4,4-BISNOR-5alpha-8,11,13-PODOCARPATRIEN-3-OL], the cell viability stood at 1.1 ± 0.13.
Consider `CN1CC(=O)N2[C@H](c3ccc4c(c3)OCO4)c3[nH]c4ccccc4c3C[C@@H]2C1=O`, for which the cell viability amounted to 1.08 ± 0.028.
For `N[C@@H](Cc1c[nH]c2ccccc12)C(=O)O`, the cell viability amounted to 1.07 ± 0.014.
Same read-out and setting: the same measure for `CCOC(=O)[C@H](CCc1ccccc1)N[C@@H](C)C(=O)N1[C@H](C(=O)O)C[C@@H]2CCC[C@@H]21`: 1.08 ± 0.014; for `CC(C)CC(NC(=O)OCC1c2ccccc2-c2ccccc21)C(=O)O` (stereo in doubt): 0.996 ± 0.035; for `O=c1c(O)cc([C@H]2Oc3cc(O)cc(O)c3C[C@H]2O)cc2c([C@H]3Oc4cc(O)cc(O)c4C[C@H]3O)cc(O)c(O)c12`: 1.01 ± 0.02.
As for `O=C(O)c1c2ccccc2cc2ccccc12`, the cell viability came to 1.02 ± 0.13.
The molecule `COc1ccc(-c2cc(=O)c3c(OC)c(OC)c(OC)c(OC)c3o2)cc1OC` registered a cell viability of 0.914 ± 0.059.
